CtBP-E1A inh = qHTS Assay for Inhibitors of the CtBP/E1A Interaction; CtBP / adenovirus E1A interaction (AlphaScreen); AlphaScreen GST-E1A/His-CtBP binding, 1536-well; stronger effect = lower value; activity change, % (test concentration not listed); 0.49% of 340,000 active; AID 651724, 2012; in the data active = activity change below about -65%; inconclusive = mostly about -30% to -63%; note: % is set by controls: 0 for no effect and ±100 for the full control effect
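Protein mix (5X: 125 nM each GST-E1A, His-CtBP) was incubated with pinned compound 2 h at 37 deg C in dark, in 50 mM Tris pH 8.0 buffer with 300 mM NaCl. Glutathione donor and nickel acceptor beads followed; AlphaScreen signal read after 1 h.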
Six1-Eya2 inh = qHTS Assay for Inhibitors of the Six1/Eya2 Interaction. Homeobox protein SIX1 (Homo sapiens) + Protein phosphatase EYA2 (Homo sapiens), …. AlphaScreen GST-Six1/His-Eya2 binding, biochemical; stronger effect = lower value. activity change, % (concentration not given with the values). 0.56% of 360,000 active; in the data active = activity change below about -65%; inconclusive = mostly about -30% to -63%; note: % is set by controls: 0 for no effect and ±100 for the full control effect
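GST-Six1 + His-Eya2 (5X stock: 250/500 nM); Tris pH 8.0, 300 mM NaCl, 0.05% BSA, 0.02% Tween 20; GSH donor/Ni acceptor beads; 1 h 37 °C dark; AlphaScreen readout.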
p53 reactivator = qHTS assay for re-activators of p53 using a Luc reporter; Potency, µM (series often up to 92.2 µM), for inactives: at the top dose activity change, positive = activation, most hits filed as activators; H1299 p53-A138V BP100-luciferase reporter, luminescence, 24 h; 0.063% of 320,000 active; AID 504706, 2011; note: potency is the fitted concentration of half-maximal effect; % of control where 0% means no effect; nearly all actives have a fitted effect of over 45% in size
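p53-null H1299 cells stably carrying temperature-sensitive p53-A138V and a BP100-luciferase reporter were pinned with compounds (4-point, 1:5 series) and held 24 hrs at 37 deg C. Luminescence was read 10 min after detection reagent.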
RORgamma inh = qHTS for inhibitors of ROR gamma transcriptional activity. Nuclear receptor ROR-gamma (Mus musculus), P51450. Drosophila S2 Gal4-RORgamma UAS-luciferase reporter, 20 h. Potency, µM (series often up to 53.6 µM), without a hit: at the top dose activity change, negative = inhibition, most hits filed as inhibitors. 5.4% of 310,000 active. AID 2551, 2010; note: potency is the fitted concentration of half-maximal effect; % is set by controls: 0 for no effect and ±100 for the full control effect; nearly all actives have a fitted effect of over 60% in size
Target sequence (P51450 whole entry, looked up, the tested form may be a part): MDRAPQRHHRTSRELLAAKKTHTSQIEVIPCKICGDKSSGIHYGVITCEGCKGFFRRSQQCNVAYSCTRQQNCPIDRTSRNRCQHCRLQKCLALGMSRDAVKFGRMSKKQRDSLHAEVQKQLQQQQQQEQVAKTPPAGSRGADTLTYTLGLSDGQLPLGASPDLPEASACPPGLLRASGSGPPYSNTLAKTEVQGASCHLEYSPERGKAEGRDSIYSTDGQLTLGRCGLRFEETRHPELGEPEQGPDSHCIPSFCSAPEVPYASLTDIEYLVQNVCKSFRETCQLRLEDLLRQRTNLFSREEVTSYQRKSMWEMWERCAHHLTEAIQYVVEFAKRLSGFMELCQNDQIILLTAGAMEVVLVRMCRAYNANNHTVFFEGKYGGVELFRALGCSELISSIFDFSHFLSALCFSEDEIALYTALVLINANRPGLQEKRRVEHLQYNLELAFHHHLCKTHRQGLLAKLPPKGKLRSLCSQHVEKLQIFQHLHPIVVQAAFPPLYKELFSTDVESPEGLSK
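Stable Schneider cell line, Gal4 DNA-binding domain fused to ROR gamma, UAS-luciferase. Cmpd 1 hr RT → CuSO4 700 uM final → 20 hr RT → luciferase reagent 10 min → luminescence.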
Gal4-VP16 FLuc = VP16 counterscreen qHTS for inhibitors of ROR gamma transcriptional activity. Drosophila S2 Gal4-VP16 UAS-luciferase, luminescence, 20 h. Potency, µM (highest dose often 53.6 µM), for inactives: at the highest dose activity, negative = inhibition, actives largely listed as inhibitors. 3.5% of 310,000 active. AID 2546, 2010;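 note: Gal4-VP16 expression switched on by copper sulfate through the metallothionein promoter; potency is the fitted concentration of half-maximal effect; % is set by controls: 0 for no effect and ±100 for the full control effect; nearly all actives have a fitted effect of over 50% in size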
Starred values were filed as active, the others as inactive; [ ] = remark or other dose. Rows were chosen to be rich in hits. Some 5.4% of all compounds tested hit in one or more screens of this group. Unless noted, calls come from the whole dose curve; as a rule, active = well fitted curve in the direction sought with a large enough effect; inconclusive = small, poorly fitted or top-dose-only effect, or another doubt; inactive = no such curve, though single readings can be large; an effect the other way counts as inactive or inconclusive.

How did O=C(O)c1ccc(S(=O)(=O)NC2CCCc3ccccc32)cc1 (configuration not stated) do in these assays?
CtBP-E1A inh: 1.5; Six1-Eya2 inh: -0.7; p53 reactivator: -5.7%; RORgamma inh: 20.1%; Gal4-VP16 FLuc: -9.4%

How did CC12CCC(C1)C(C)(C)C2=O (configuration not stated) do in these assays?
RORgamma inh: 1.4%[10 µM]; Gal4-VP16 FLuc: -2.7%

Results for S=C(NCc1ccco1)Nc1ccc(Cl)cc1 ?
CtBP-E1A inh: 13.2; Six1-Eya2 inh: 7.9; p53 reactivator: inconclusive; RORgamma inh: 11.2µM*; Gal4-VP16 FLuc: inconclusive

Results for Cc1c(/C=N/Nc2nc3ccccc3[nH]2)c2ccccc2n1C ?
CtBP-E1A inh: inconclusive; Six1-Eya2 inh: inconclusive; p53 reactivator: -4.5%; RORgamma inh: 5.01µM*; Gal4-VP16 FLuc: inconclusive

How did CCCc1nc2c3ccccc3ccn2c1CC1CCCCC1 do in these assays?
CtBP-E1A inh: -0.9; Six1-Eya2 inh: -3.9

Results for COc1cc2c(cc1C1NC(=S)NC(C)=C1C(N)=O)CCCC2 (configuration not stated) ?
CtBP-E1A inh: 0.0; Six1-Eya2 inh: 13.2; p53 reactivator: -6.4%; RORgamma inh: 2.82µM*; Gal4-VP16 FLuc: -2.2%

Results for NC=O ?
RORgamma inh: -10.1%; Gal4-VP16 FLuc: 1.4%

Results for CCCCCCC1CC(CCc2nc(=S)[nH][nH]2)C(=O)O1 (configuration not stated) ?
CtBP-E1A inh: 3.1; Six1-Eya2 inh: -4.6; p53 reactivator: 4.9%; RORgamma inh: -43.9%; Gal4-VP16 FLuc: -1.0%

Results for Cc1cc(C)n(-c2ccc(C(=O)N3CCC(CO)(Cc4ccccc4)CC3)cc2)n1 ?
CtBP-E1A inh: 3.4; Six1-Eya2 inh: 0.7; p53 reactivator: -3.3%; RORgamma inh: 2.51µM*; Gal4-VP16 FLuc: inconclusive

Results for Nc1c(C=C2C=CC(=O)C=C2)c(=O)nc2snc(SCc3ccccc3)n12 ?
Six1-Eya2 inh: -1.2; p53 reactivator: 8.2%; RORgamma inh: inconclusive; Gal4-VP16 FLuc: -4.2%

Results for CN(C)S(=O)(=O)c1ccc(C(=O)NCCOc2ccccc2)cc1 ?
CtBP-E1A inh: 5.1; Six1-Eya2 inh: 0.2; p53 reactivator: inconclusive; RORgamma inh: -1.8%; Gal4-VP16 FLuc: inconclusive

How did C=CCSc1nc(N(CC)CC)c2sccc2n1 do in these assays?
CtBP-E1A inh: 25.1; Six1-Eya2 inh: 16.4; p53 reactivator: 1.4%; RORgamma inh: 11.2µM*; Gal4-VP16 FLuc: -16.9%

How did NC(=S)NC1CC2CC1C1C=CCC21 (configuration not stated) do in these assays?
CtBP-E1A inh: 3.8; Six1-Eya2 inh: 0.0; p53 reactivator: -0.2%; RORgamma inh: 28.2µM*; Gal4-VP16 FLuc: -1.7%

Results for C=CCNC(=O)c1ccc(Cl)cc1Cl ?
CtBP-E1A inh: 3.6; Six1-Eya2 inh: 0.5; p53 reactivator: -2.3%; RORgamma inh: 6.8%; Gal4-VP16 FLuc: 9.1%

Results for O=C(NC(=S)Nc1cccc(NC(=O)c2ccc(Cl)cc2Cl)c1)c1cccs1 ?
CtBP-E1A inh: -5.5; Six1-Eya2 inh: 5.0; p53 reactivator: -0.2%; RORgamma inh: 20µM*; Gal4-VP16 FLuc: 11.2µM*

What do the screens show for `O=[N+]([O-])c1ccc(/C=N/N=C/c2ccc([N+](=O)[O-])o2)o1`?
CtBP-E1A inh: -24.9; Six1-Eya2 inh: -27.9; p53 reactivator: -18.0%; RORgamma inh: 1.12µM*; Gal4-VP16 FLuc: 4.47µM*

How did CNC(=O)C(Sc1nc(C)nc2c1oc1ccccc12)C(C)=O (configuration not stated) do in these assays?
CtBP-E1A inh: 4.6; Six1-Eya2 inh: inconclusive; p53 reactivator: 6.0%; RORgamma inh: 32.6%; Gal4-VP16 FLuc: 7.08µM*
